These results are taken from PubChem BioAssay (NCATS).

Inconclusive results are not listed. The source made the active and inactive calls. Calls come from the whole dose curve; as a rule, active = well fitted inhibition curve with a large enough effect; inconclusive = small, poorly fitted or top-dose-only effect; inactive = flat fitted curve, though single readings scatter.

For this assay, the system named is Zika virus NS2B-NS3 protease. Briefly: Primary screen GU AMC qHTS for Zika virus inhibitors (AID 1347154).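 Note: 0% = no-inhibitor control and -100% = no-enzyme control; nearly all actives have a fitted effect of over 70% in size.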 The conditions noted are these: Zika NS2B-NS3 unlinked protease, AMC fluorogenic substrate; series mostly up to 54.1 µM; activity change, negative = inhibition: at the top concentration. In outline: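 Unlinked Zika NS2B hydrophilic domain/NS3 protease domain noncovalent complex (25 nM final) in 10 mM Tris-HCl pH 8.0, 0.01% Tween 20, with AMC peptide substrate. Fluorescence (ex 340, em 450 nm) change over 15 min, room temperature; percent inhibition fitted to 4-parameter Hill equation.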
As to `Nc1ccncc1N`, the “activity change, negative = inhibition” value was -1% (inactive).

`Cc1cccc(Nc2ccccc2C(=O)O)c1C`: the “activity change, negative = inhibition” value is -2.51% (inactive).

Regarding `CCN(CC)CCOC(=O)C(c1ccccc1)c1ccccc1`, the “activity change, negative = inhibition” value was 0.192% (inactive).

`CC(C)=CCC/C(C)=C/CO`: the “activity change, negative = inhibition” value was -1.39% (inactive).

On to `C/C=C/C(=O)N(CC)c1ccccc1C`, for which the “activity change, negative = inhibition” value was 1.69% (inactive).

`CC(C)CCCC(C)CCCC(C)CCCCC(C)CCCC(C)CCCC(C)C` (configuration not stated): the “activity change, negative = inhibition” value was 0.976% (inactive).

With `O=C(O)c1ccc[n+]([O-])c1`, the “activity change, negative = inhibition” value is -3.9% (inactive).

On to `NS(=O)(=O)c1cc(C2(O)NC(=O)c3ccccc32)ccc1Cl` (configuration not stated), for which the “activity change, negative = inhibition” value was 1.17% (inactive).

With `CCC(C)(CN(C)C)OC(=O)c1ccccc1` (configuration not stated), the “activity change, negative = inhibition” value is -0.189% (inactive).

`C[N+]1(C)CCCC(OC(=O)C(O)(c2ccccc2)c2ccccc2)C1` (configuration not stated): the “activity change, negative = inhibition” value was -2.33% (inactive).

Consider `NC(=O)CC[C@@H](N)C(=O)O`, for which the “activity change, negative = inhibition” value is 3.92% (inactive).

As to `CCCCCC(N)=O`, the “activity change, negative = inhibition” value is -1.47% (inactive).

With `COc1ccc(C(=O)N2CCN(CC(=O)N3CCOCC3)CC2)cc1`, the “activity change, negative = inhibition” value was 0.679% (inactive).

Take `Cc1c(C(=O)NCCO)[n+](=O)c2ccccc2n1[O-]`: the “activity change, negative = inhibition” value was -5.63% (inactive).

For the compound `CC(=O)Oc1cccc(O)c1`, the “activity change, negative = inhibition” value was -1.48% (inactive).

With `COC(=O)c1ccc(O)cc1`, the “activity change, negative = inhibition” value is 0.569% (inactive).

For `CCN[C@H]1CN(CCCOC)S(=O)(=O)c2sc(S(N)(=O)=O)cc21`, the “activity change, negative = inhibition” value is 1.78% (inactive).

Take `CC(C(=O)O)c1ccc2c(c1)Cc1cccnc1O2` (configuration not stated): the “activity change, negative = inhibition” value was -1.36% (inactive).

On to `NS(=O)(=O)c1ccc(C(=O)O)cc1`, for which the “activity change, negative = inhibition” value is 3.94% (inactive).

For `Cc1cc(C)nc(NS(=O)(=O)c2ccc(N)cc2)n1`, the “activity change, negative = inhibition” value is 0.367% (inactive).

In the case of `Cn1cc(C(=O)[C@@H]2CCc3nc[nH]c3C2)c2ccccc21`, the “activity change, negative = inhibition” value was 1.2% (inactive).

For `O=c1[nH]c(=O)c2ccccc2o1`, the “activity change, negative = inhibition” value is -5.12% (inactive).

With `Cc1c(N(C)C)c(=O)n(-c2ccccc2)n1C`, the “activity change, negative = inhibition” value is -3.78% (inactive).

For `CN[C@@H]1[C@H](O)[C@H](NC)[C@H]2O[C@@]3(O)C(=O)C[C@@H](C)O[C@H]3O[C@@H]2[C@H]1O`, the “activity change, negative = inhibition” value is -3.26% (inactive).

As to `CCCCCCCCCCC(CO)CCCCCCCC` (configuration not stated), the “activity change, negative = inhibition” value is -0.744% (inactive).

With `Cc1cc(-n2nc3ccc(Cl)cc3n2)c(O)c(C(C)(C)C)c1`, the “activity change, negative = inhibition” value is 4.08% (inactive).

Turning to `CN1C(C)(C)CCCC1(C)C`, the “activity change, negative = inhibition” value is 3.04% (inactive).

In the case of `NS(=O)(=O)c1cc2c(cc1C(F)(F)F)NCNS2(=O)=O`, the “activity change, negative = inhibition” value is -9.75% (inactive).

Turning to `O=C1c2ccccc2S(=O)(=O)N1CCCCN1CCN(c2ncccn2)CC1`, the Potency entry is “inactive”.

`CCOc1ccccc1O[C@H](c1ccccc1)[C@H]1CNCCO1`: the Potency entry is “inactive”.

Consider `CO[C@@]1(NC(=O)C(C(=O)O)c2ccc(O)cc2)C(=O)N2C(C(=O)O)=C(CSc3nnnn3C)CO[C@@H]21` (some centres not stated), for which the “activity change, negative = inhibition” value was -5.11% (inactive).

On to `O=C(NCCCN1CCOCC1)c1ccc(Cl)cc1`, for which the “activity change, negative = inhibition” value is 0.465% (inactive).

As to `CC[C@H](C)[C@H](N)C(=O)O`, the “activity change, negative = inhibition” value is 9.44% (inactive).

Consider `O=C(O)c1ccccc1C(=O)Nc1ccc(S(=O)(=O)Nc2nccs2)cc1`, for which the “activity change, negative = inhibition” value is -2.27% (inactive).

For the compound `C[N+](C)(C)CC(O)CC(=O)[O-]` (configuration not stated), the “activity change, negative = inhibition” value was -0.987% (inactive).

For `NC(=O)N[C@@H](CCC(=O)O)C(=O)O`, the “activity change, negative = inhibition” value was -2.22% (inactive).

`CCCCOC(=O)c1ccc(N)cc1`: the “activity change, negative = inhibition” value is 0.602% (inactive).
